Experimental data from PubChem BioAssay (NCI).
Where “and” joins values, the source holds several entries; their conditions need not be identical. Identical values can stand only once. This is part of a sample that, as a whole, favours compounds with a hit. Of some 83,000 tested, about 20% had one in any assay.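 Results are percent growth after 48 hours of single-concentration exposure. 100 means growth as in untreated cells, lower positive values show inhibition; negative values down to -100 show cell death.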 Unmarked numbers belong to inactive results. Calls of active or inactive are those of the source. The calls were made as follows: active = growth percent below 10; inactive = the rest.

Assays:
Assay in all cases: NCI-60 one-dose screen, 48 h (100 = growth as untreated, 0 = no growth, -100 = all killed)
Details in all cases: 10 µM unless noted
[1] = tested on: NCI-H23 lung
[2] = tested on: NCI-H226 lung
[3] = tested on: NCI-H322M lung
[4] = tested on: HOP-62 NSCLC
[5] = tested on: NCI-H460 lung
[6] = tested on: HOP-92 NSCLC
[7] = tested on: NCI-H522 lung
[8] = tested on: A549/ATCC NSCLC
[9] = tested on: 786-0 renal
[10] = tested on: COLO 205 colon
[11] = tested on: DU-145 prostate
[12] = tested on: K-562 leukemia
[13] = tested on: MALME-3M melanoma
[14] = tested on: MDA-MB-231 breast
[15] = tested on: RXF 393 renal
[16] = tested on: SF-268 CNS
[17] = tested on: SF-295 CNS
[18] = tested on: SF-539 CNS
[19] = tested on: UACC-257 melanoma
[20] = tested on: M14 melanoma

Structure (SMILES)	growth [1]	growth [2]	growth [3]	growth [4]	growth [5]	growth [6]	growth [7]	growth [8]	growth [9]	growth [10]	growth [11]	growth [12]	growth [13]	growth [14]	growth [15]	growth [16]	growth [17]	growth [18]	growth [19]	growth [20]
COc1cc(/C=C/C(=O)c2ccc(NC(=O)CSc3nnc(-c4cc(-c5ccccc5)nc5ccccc45)n3-c3ccccc3)cc2)cc(OC)c1OC	86.8%	85.4%	91.7%	93.7%	90.4%	88.6%	70.7%	85.8%	94.7%	86.4%	83.7%	49.7%	94.6%	64.2%	94.1%	90.8%	96.6%	88.3%	109%	94.5%
NS(=O)(=O)c1ccc(C(=O)N=Nc2c(O)[nH]c3c(F)cccc23)cc1	94.9%	96.8%	98.2%	97.1%	111%	98.2%	91.2%	99.9%	103%	106%	113%	107%	95.9%	106%	97.3%	107%	103%	94.8%	103%	101%
Cc1ccc(/C=C(\C#N)c2cc3ccccc3[nH]2)cc1	66%	95.3%	87.7%	49.5%	30.6%	51.1%	13.7%	49%	72.7%	32.4%	73.1%	13.8%	67.7%	35.9%	82.8%	68.1%	68.2%	57.7%	72.4%	31.5%
Cc1ccccc1SSc1ccccc1C	83.4%	95.6%	98.2%	96%	37.4%	81.2%	60.8%	98.8%	105%	91.4%	6.96% (active)	99.1%	104%	82.7%	73.8%	95.2%	80.3%	104%	105%	85.2%
O=C1/C(=C/c2ccc(-c3ccccc3C(F)(F)F)o2)SC(=S)N1CCc1ccc(O)cc1	78.2%	90.2%	75.6%	50.2%	48.3%	61%	-11% (active)	45.7%	65%	48.1%	66.2%	17.5%	32.2%	67%	71.2%	51.4%	54.4%	54.2%	67%	34.4%
COc1ccc(Oc2nc(Nc3ccc(N4CCOCC4)cc3)ncc2NC(=O)c2cc(OC)cc(OC)c2)cc1	101%	71.2%	96.7%	97%	95.5%	70.7%	58.2%	82.4%	66.5%	64.5%	98.7%	58.3%	108%	85.2%	52.3%	90%	94%	87.2%	99%	91.4%
CC[C@]12CN3CCc4c([nH]c5ccccc45)[C@@](C(=O)OC)(c4cc5c(cc4OC)N(C)[C@H]4[C@@](O)(C(=O)OC)[C@H](OC(C)=O)[C@]6(CC)C=CCN7CC[C@]54[C@@H]76)CC(C3)[C@H]1O2 (some centres not stated)	21.1%	42.6%	41%	50.9%	-27.3% (active)	9.26% (active)	-5.19% (active)	20.9%	19.6%	-49.9% (active)	-21.8% (active)	16.6%	56.1%	-28.8% (active)	10.2%	26.4%	-22.9% (active)	2.86% (active)	42.3%	-29.3% (active)
CCOC(=O)c1ccc(Nc2ncnc3c2cnn3-c2cccc(F)c2)cc1	110%	94.6%	102%	93.7%	102%	90.6%	91.9%	102%	104%	113%	106%	96.7%	103%	93.3%	105%	94.2%	100%	98.5%	99.6%	99.1%
C=C(c1ccc(C(=O)O)cc1)c1cc2c(cc1C)C(C)(C)CCC2(C)C	81.7% and 81.9%	76% and 86.3%		79.7% and 67.3%	83.4% and 79%	68.4%	52.4% and 61.4%	52.1% and 31.2%	79.1% and 80.1%	135% and 118%	94.4% and 92.3%	53.4% and 58.5%	64.9%	69.6% and 68.2%	94.9% and 105%	90.2% and 75.4%	38.5% and 48.8%	82.1% and 80.5%	94.9% and 90.3%	87% and 75.5%
COc1ccc(-c2nc(Cl)c3c(C)nn(-c4ccc(F)cc4)c3n2)cc1	97.1%	103%	105%	104%	108%	101%	97.3%	90.4%	105%	110%	111%	100%	115%	106%	122%	106%	107%	111%	91.9%	100%
CCOC(=O)CCCn1c(-c2ccccc2)cc(-c2ccccc2)c(C#N)c1=O	83.5%	89.5%	97.8%	93.7%	65.4%	48.3%	70.1%	84.3%	88.8%	98.4%	97.1%	81.8%	108%	86.8%	79.2%	88.4%	69.2%	81.5%	90.5%	86.8%
O=C(N/N=C/c1ccc(O)cc1O)c1cccc(Nc2ccnc(C(F)(F)F)c2)c1	27.5%	40.5%	22.7%	14.3%	22.2%	44.1%	41.5%	55.9%	5.8% (active)	43%	17.7%	21.6%	2.77% (active)	41.3%	44.9%	11.8%	20.4%	8.62% (active)	36.3%	-1.76% (active)
CC(=O)N1N=C(c2ccc(Nc3nc(Nc4ccc(F)cc4)nc(Nc4ccc(Cl)cc4)n3)cc2)CC1c1ccc(N(C)C)cc1 (configuration not stated)	52.2%	42.3%	79.6%	109% and 58.6%	44.9%	22.5%	47.8%	30.3%	113% and 44.1%	51.2%	5.71% (active)	23.8%	62.7%	51%		68.8%	1.56% (active)	67.9%	46.8%	41.4%
Cc1nonc1-c1ccc2c(c1)OCO2	91.5% and 112%	94.3%	113% and 124%	123% and 106%	106%		102% and 103%	90.6% and 98.2%	104% and 107%	114% and 140%	94.4% and 109%	101%	116% and 142%	96.8% and 110%	96.8% and 99.4%	89.9% and 95%	91.4% and 101%	111% and 95.7%	104% and 111%	110% and 108%
